Test results reported in PubChem BioAssay (NCI).
About 79,000 compounds went through this panel and 15% of them were active in at least one assay; those are over-represented in the sample as a whole. The source made the active and inactive calls. No stated cut-off is given here; in the data, active means growth inhibition above about 70%; inactive means the rest.

Legend:
[1] = NCI Yeast Anticancer Drug Screen. Data for the rad52 strain (AID 147);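 further: 0% = growth of vehicle-treated control cultures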; conditions: S. cerevisiae rad52 mutant growth inhibition, stronger effect = higher value
Outline: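 Growth of repair-deficient yeast cells was compared between compound-treated and vehicle-treated cultures to give percent inhibition.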

[2] = NCI Yeast Anticancer Drug Screen. Data for the wt1 strain (AID 149);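 further: 0% = growth of vehicle-treated wt1 cultures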; conditions: S. cerevisiae wt1 strain (SPY 50644) growth inhibition, stronger effect = higher value
Outline: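 Using yeast strain wt1, compound-induced growth inhibition was determined against vehicle-treated cultures.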

[3] = NCI Yeast Anticancer Drug Screen. Data for the rad50EPP+ strain (AID 151);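 further: 0% = growth of vehicle-treated control cultures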; conditions: S. cerevisiae rad50 mutant strain, stronger effect = higher value
Outline: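 Measured: growth inhibition of rad50EPP+ yeast. Reference: vehicle-treated controls. Screen uses strains with defined genetic alterations in DNA damage repair or cell cycle control.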

[4] = NCI Yeast Anticancer Drug Screen. Data for the mgt1 strain (AID 153); conditions: S. cerevisiae mgt1 mutant growth inhibition, stronger effect = higher value
Outline: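 Compounds were applied to mgt1 mutant yeast, and growth was then compared against vehicle-treated control cultures to give percent inhibition.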

[5] = NCI Yeast Anticancer Drug Screen. Data for the rad50 strain (AID 155);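 further: 0% = growth of vehicle-only cultures of the same strain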; conditions: S. cerevisiae rad50 strain growth inhibition, stronger effect = higher value
Outline: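 Relative growth inhibition (compound vs vehicle) was measured in yeast with a defined repair-gene alteration.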

[6] = NCI Yeast Anticancer Drug Screen. Data for the mec2-1 strain (AID 157); conditions: S. cerevisiae mec2-1 strain, stronger effect = higher value
Outline: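 Compounds were applied to mec2-1 yeast cells. Their growth was then compared with that of vehicle-treated cultures to give growth inhibition.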

[7] = NCI Yeast Anticancer Drug Screen. Data for the rad14 strain (AID 159);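 further: 0% = growth of vehicle-treated control cultures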; conditions: S. cerevisiae rad14 strain growth inhibition, stronger effect = higher value
Outline: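 Screen for anticancer potential: a yeast strain altered in DNA damage repair is grown with compound, and reduced growth is quantified against vehicle controls.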

[8] = NCI Yeast Anticancer Drug Screen. Data for the sgs1 mgt1 strain (AID 161);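 further: 0% = growth of cultures given vehicle only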; conditions: S. cerevisiae sgs1 mgt1 strain, stronger effect = higher value
Outline: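 Growth of a repair-deficient yeast mutant was monitored after compound treatment and expressed as inhibition relative to vehicle-treated cultures.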

[9] = NCI Yeast Anticancer Drug Screen. Data for the CLN2oe strain (AID 163);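 further: 0% = growth of vehicle-only control cultures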; conditions: S. cerevisiae CLN2oe strain, stronger effect = higher value
Outline: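 Cells of an engineered yeast line with disturbed cell-cycle regulation are treated with compound. Inhibition of growth is then calculated relative to the vehicle-treated reference.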

[10] = NCI Yeast Anticancer Drug Screen. Data for the cln2 rad14 strain (AID 165);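 further: 0% = growth equal to vehicle treated cultures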; conditions: S. cerevisiae cln2 rad14 strain, stronger effect = higher value
Outline: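 Strain: cln2 rad14 yeast, altered in cell cycle control and DNA damage repair. Read-out: growth inhibition vs vehicle.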

[11] = NCI Yeast Anticancer Drug Screen. Data for the bub3 strain (AID 167); conditions: S. cerevisiae bub3 mutant strain, stronger effect = higher value
Outline: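 Screening used yeast with an engineered genetic alteration affecting cell cycle control. Compound-exposed cultures were compared with vehicle cultures, and reduced growth was taken as inhibition.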

[12] = NCI Yeast Anticancer Drug Screen. Data for the wt2 strain (AID 169);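 further: 0% = growth of vehicle-treated yeast cultures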; conditions: S. cerevisiae wt2 strain growth inhibition, stronger effect = higher value
Outline: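 Growth of compound-treated yeast is measured and expressed as inhibition relative to vehicle-only controls.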

[13] = NCI Yeast Anticancer Drug Screen. Data for the mlh1 strain (AID 171);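 further: 0% = growth of vehicle-treated control cultures of the same strain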; conditions: S. cerevisiae mlh1 strain growth inhibition, stronger effect = higher value
Outline: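 Test agents were incubated with yeast bearing a defined DNA damage repair or cell cycle control alteration; values are growth inhibition normalised to vehicle-treated cultures.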

[14] = NCI Yeast Anticancer Drug Screen. Data for the sgs1 strain (AID 173);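 further: 0% = growth of vehicle-only control cultures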; conditions: S. cerevisiae sgs1 mutant, stronger effect = higher value
Outline: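 Strain with an altered DNA repair or cell cycle pathway exposed to compound. Growth then measured. Value = inhibition versus vehicle control.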

[15] = NCI Yeast Anticancer Drug Screen. Data for the mlh1 rad18 strain (AID 175); conditions: S. cerevisiae mlh1 rad18 strain growth inhibition, stronger effect = higher value
Outline: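 A repair-deficient yeast strain is exposed to test compound, and growth is scored relative to vehicle-treated controls.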

[16] = NCI Yeast Anticancer Drug Screen. Data for the rad18 strain (AID 177); conditions: S. cerevisiae rad18 mutant growth inhibition, stronger effect = higher value
Outline: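 DNA-repair-defective yeast; compound treatment; growth inhibition scored against vehicle.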

[17] = at 5.0 µM (retest, dose inferred, filed as 0.5)
[18] = at 50.0 µM (retest, dose inferred, filed as 5.0)

Measured: growth inhibition

CC1=COC2=C(C)C(=O)C(=O)c3c(C)ccc1c32
active: [1]; at 100.0 µM 93% | [2]; at 33.0 µM 77% | [2]; at 100.0 µM 96% | [4]; at 33.0 µM 89% | [4]; at 100.0 µM 94% | [5]; at 33.0 µM 85% | [5]; at 50.0 µM 88.3% | [5]; at 100.0 µM 93% | [6]; at 33.0 µM 80% | [6]; at 50.0 µM 89.2% | [6]; at 100.0 µM 95% | [7]; at 33.0 µM 79% | [7]; at 100.0 µM 95% | [8]; at 50.0 µM 77.5% | [9]; at 33.0 µM 77% | [9]; at 100.0 µM 95% | [10]; at 50.0 µM 77.8% | [11]; at 3.7 µM 70% | [11]; [17] 77% | [11]; at 11.0 µM 84% | [11]; at 33.0 µM 91% | [11]; [18] 82% | [11]; at 50.0 µM 81% | [11]; at 100.0 µM 93% | [12]; at 100.0 µM 91% | [13]; at 33.0 µM 82% | [13]; at 100.0 µM 94% | [14]; at 33.0 µM 80% | [14]; at 100.0 µM 94% | [15]; [18] 71% | [15]; at 50.0 µM 80% | [16]; at 33.0 µM 79% | [16]; at 100.0 µM 93%
inactive: [1]; at 1.2 µM 20% | [1]; at 3.7 µM 23% | [1]; at 11.0 µM 30% | [1]; at 33.0 µM 68% | [2]; at 1.2 µM 30% | [2]; at 3.7 µM 38% | [2]; at 11.0 µM 45% | [3]; at 1.2 µM 2% | [3]; at 3.7 µM 7% | [3]; at 11.0 µM 19% | [3]; at 33.0 µM 42% | [3]; at 100.0 µM 60% | [4]; at 1.2 µM 41% | [4]; at 3.7 µM 28% | [4]; at 11.0 µM 37% | [5]; at 1.2 µM 34% | [5]; at 3.7 µM 39% | [5]; [17] 25% | [5]; at 11.0 µM 53% | [5]; [18] 47% | [6]; at 1.2 µM 43% | [6]; at 3.7 µM 40% | [6]; [17] 36% | [6]; at 11.0 µM 48% | [6]; [18] 59% | [7]; at 1.2 µM 10% | [7]; at 3.7 µM 17% | [7]; at 11.0 µM 20% | [8]; [17] 51% | [8]; [18] 67% | [9]; at 1.2 µM 37% | [9]; at 3.7 µM 44% | [9]; at 11.0 µM 36% | [10]; [17] 16% | [10]; [18] 32% | [11]; at 1.2 µM 67% | [12]; at 1.2 µM -19% | [12]; at 3.7 µM -18% | [12]; at 11.0 µM -19% | [12]; at 33.0 µM 6% | [13]; at 1.2 µM 25% | [13]; at 3.7 µM 27% | [13]; at 11.0 µM 47% | [14]; at 1.2 µM 23% | [14]; at 3.7 µM 29% | [14]; at 11.0 µM 35% | [15]; [17] 5% | [16]; at 1.2 µM -3% | [16]; at 3.7 µM 18% | [16]; at 11.0 µM 30%

O=[N+]([O-])c1ccc(C(c2c[nH]c3ccccc23)c2c[nH]c3ccccc23)cc1
inactive: [2]; at 1.2 µM 12% | [3]; at 1.2 µM 10% | [3]; at 3.7 µM 9% | [3]; at 11.0 µM 3% | [3]; at 33.0 µM 2% | [3]; at 100.0 µM -14% | [4]; at 1.2 µM 18% | [6]; at 1.2 µM 22% | [6]; [17] 10% | [7]; at 1.2 µM 25% | [9]; at 1.2 µM 40% | [10]; [17] 14% | [11]; at 1.2 µM 24% | [11]; [17] 45% | [12]; at 1.2 µM 9% | [13]; at 1.2 µM 33% | [14]; at 1.2 µM 33% | [16]; at 1.2 µM 66%
active: [1]; at 1.2 µM 82% | [1]; at 3.7 µM 97% | [1]; at 11.0 µM 95% | [1]; at 33.0 µM 90% | [1]; at 100.0 µM 82% | [2]; at 3.7 µM 97% | [2]; at 11.0 µM 96% | [2]; at 33.0 µM 92% | [2]; at 100.0 µM 89% | [4]; at 3.7 µM 99% | [4]; at 11.0 µM 97% | [4]; at 33.0 µM 94% | [4]; at 100.0 µM 87% | [5]; at 1.2 µM 84% | [5]; at 3.7 µM 85% | [5]; [17] 79% | [5]; at 11.0 µM 94% | [5]; at 33.0 µM 89% | [5]; [18] 89% | [5]; at 50.0 µM 93.2% | [5]; at 100.0 µM 79% | [6]; at 3.7 µM 99% | [6]; at 11.0 µM 97% | [6]; at 33.0 µM 94% | [6]; [18] 95% | [6]; at 50.0 µM 93.8% | [6]; at 100.0 µM 88% | [7]; at 3.7 µM 98% | [7]; at 11.0 µM 97% | [7]; at 33.0 µM 93% | [7]; at 100.0 µM 84% | [8]; [17] 82% | [8]; [18] 95% | [8]; at 50.0 µM 92.9% | [9]; at 3.7 µM 98% | [9]; at 11.0 µM 96% | [9]; at 33.0 µM 92% | [9]; at 100.0 µM 86% | [10]; [18] 93% | [10]; at 50.0 µM 88.1% | [11]; at 3.7 µM 98% | [11]; at 11.0 µM 96% | [11]; at 33.0 µM 93% | [11]; [18] 96% | [11]; at 50.0 µM 94.3% | [11]; at 100.0 µM 86% | [12]; at 3.7 µM 98% | [12]; at 11.0 µM 97% | [12]; at 33.0 µM 94% | [12]; at 100.0 µM 88% | [13]; at 3.7 µM 98% | [13]; at 11.0 µM 97% | [13]; at 33.0 µM 94% | [13]; at 100.0 µM 90% | [14]; at 3.7 µM 98% | [14]; at 11.0 µM 97% | [14]; at 33.0 µM 95% | [14]; at 100.0 µM 88% | [15]; [17] 93% | [15]; [18] 92% | [15]; at 50.0 µM 93% | [16]; at 3.7 µM 98% | [16]; at 11.0 µM 96% | [16]; at 33.0 µM 92% | [16]; at 100.0 µM 86%
